# Measured values from PubChem BioAssay.
# The source made the active and inactive calls.
# Test system: not listed separately
# Assay: modulators of S6 phosphorylation in cells, primary screen, cell-based, A549, cytoblot, luminescence, serum-stimulated (AID 1158);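 further: serum-stimulated A549 lung adenocarcinoma cells; signal is phosphorylated S6 detected by cytoblot immunostaining with HRP secondary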
# Settings: A549 phospho-S6 cytoblot, 5 h, higher = more signal
row,Compound,z-score
1,OCCCC1=CC(c2ccc(CN3CCCC3)cc2)N(Cc2cc3c(cc2Br)OCO3)CC1 (centres undefined),-0.187
2,O=C(O)[C@@H]1C[C@@H]2C(=O)N3CCC[C@H]3C(=O)N2[C@@H]1c1ccc(O)cc1,0.722
3,CC(C)[Si]1(C(C)C)OCc2cc(-c3ccc(-c4ccc(Cl)c(Cl)c4)o3)nc(-c3ccccc3)c21,-0.106
4,COc1ccc([Si](C)(C)[C@@H]2[C@@H](CCO)O[C@]3(C(=O)N(Cc4ccccc4)c4ccc(N5C(=O)c6cccc7cccc5c67)cc43)[C@H]2C)cc1,-0.0126
5,C=C[C@H](C)[C@H](OC(=O)Nc1ccc(SC)cc1)c1ccc(OCCO)cc1,1.58
6,CCOC(=O)C[C@H]1[C@H](OC(=O)c2cc3ccccc3oc2=O)[C@@H](NC(=O)c2ccc3ccccc3n2)c2cc(OCCCO)ccc2N1C(=O)Cc1ccc(OC)cc1,-0.0026
7,O=C(NCCN1CCOCC1)[C@@H]1c2ccccc2C(=O)N(Cc2ccccc2Cl)[C@H]1c1ccc(CO)cc1,-0.467
8,COC(=O)[C@@]1(Cc2ccc(F)cc2)[C@H]2c3cc(C(=O)N4CCCC4)n(Cc4ccc(C)c(F)c4F)c3C[C@H]2CN1C(=O)c1ccccc1,-0.389
9,CCCCC(CC)C(O)C1C=CC2C(=O)N(c3ccccc3)C(=O)C2N1Nc1ccccc1F (centres undefined),0.434
10,[N-]=[N+]=Nc1ccccc1C[C@]1(C(=O)O)COC(c2ccc(OCCCO)cc2)=N1,-0.103
11,CC(=O)NCCCC[C@@H]1NC(=O)[C@@H]2C[C@H](C(=O)NCCCCCN)[C@H](c3cccc(OCCO)c3)N2C1=O,4.55
12,COc1ccc(C#Cc2ccc3c(c2)[C@]2(C(=O)N3)[C@H](c3ccc(OCCO)cc3)N3[C@H](c4ccccc4)[C@H](c4ccccc4)OC(=O)[C@H]3[C@@H]2C(=O)NC[C@H](O)c2ccccc2)cc1,0.0701
13,CC(C)NC(=O)[C@@]1(C)c2ccccc2C(=O)N(Cc2ccc(OC(F)(F)F)cc2)[C@H]1c1ccc(CO)cc1,0.0795
14,CCCC[C@@H](O)C1=C(COC)C[C@H]2C(=O)N(Cc3ccccc3)C(=O)[C@H]2[C@H]1CO,0.304

# Biological target: NADPH oxidase 2 (Homo sapiens) (UniProt P04839)
# Assay: NOX2-dependent H2O2 signal modulators, primary screen, NOX inhibitor project, cell-based, HEK293-NOX2, PMA-stimulated, Amplex Red fluorescence (AID 1159); further: test concentration not given here
# Settings: 45 min, higher = more signal, called active from +8 up or from −8 down
# NADPH oxidase 2 (Homo sapiens), sequence (P04839 whole entry, looked up): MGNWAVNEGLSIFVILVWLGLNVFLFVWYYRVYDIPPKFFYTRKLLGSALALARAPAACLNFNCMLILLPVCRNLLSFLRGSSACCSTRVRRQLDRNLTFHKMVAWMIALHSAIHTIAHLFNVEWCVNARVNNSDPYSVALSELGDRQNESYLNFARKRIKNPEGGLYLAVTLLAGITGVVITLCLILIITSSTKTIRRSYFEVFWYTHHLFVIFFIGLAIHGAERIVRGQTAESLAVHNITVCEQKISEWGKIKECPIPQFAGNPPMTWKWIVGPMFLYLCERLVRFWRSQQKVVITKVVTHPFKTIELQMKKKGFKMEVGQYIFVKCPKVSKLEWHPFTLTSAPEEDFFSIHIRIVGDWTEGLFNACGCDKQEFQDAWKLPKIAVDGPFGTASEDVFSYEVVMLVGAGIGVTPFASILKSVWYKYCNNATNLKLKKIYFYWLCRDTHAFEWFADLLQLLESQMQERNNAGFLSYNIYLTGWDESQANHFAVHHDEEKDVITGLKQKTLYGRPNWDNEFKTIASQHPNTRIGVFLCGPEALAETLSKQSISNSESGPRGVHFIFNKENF
row,Compound,z-score
1,CCOC(=O)C[C@H]1[C@H](OC(=O)Cc2ccc3c(c2)OCO3)[C@@H](NC(=O)c2ccc3ccccc3n2)c2cc(OCCCO)ccc2N1C(=O)c1ccccc1,-1.88 (inactive)
2,COc1ccc([Si](C)(C)[C@@H]2[C@@H](CC(=O)N(CCO)Cc3ccccc3)O[C@]3(C(=O)N(Cc4cccc(N5CCCCC5=O)c4)c4ccccc43)[C@H]2C)cc1,0.609 (inactive)
3,C=C[C@@H](OC)[C@H](OC(=O)Nc1ccc(OC)cc1)c1ccc(O)c(F)c1,-1.79 (inactive)
4,CCCCCC1=C2CNC(C)(C(=O)OC)C=C2C(C)C1=O (centres undefined),0.116 (inactive)
5,O=C1NC(=O)C2C1C=CC(C(O)c1ccco1)N2Nc1ccc(Cl)cc1Cl (centres undefined),-0.767 (inactive)
6,CCC#CCN(Cc1ccccc1Br)[C@H](/C=C/C1CC1)[C@@H](O)Cc1ccccc1,0.214 (inactive)
7,COc1ccc([Si](C)(C)[C@@H]2[C@@H](CC(=O)N3Cc4ccccc4C[C@H]3CO)O[C@]3(C(=O)N(Cc4ccc(N5C(=O)c6cccc7cccc5c67)cc4)c4ccccc43)[C@H]2C)cc1,0.878 (inactive)
8,[N-]=[N+]=Nc1ccccc1C[C@@]1(C(=O)NCCN2CCOCC2)N=C(c2ccc(OCCCO)cc2)O[C@@H]1c1ccccc1N=[N+]=[N-],-2.91 (inactive)
9,CC1=C2[C@@H](CCc3ccccc3)OB(O)C[C@@H]2[C@@H]2C(=O)N(Cc3ccccc3)C(=O)[C@@H]2C1,-0.0748 (inactive)
10,CC1CC/C=C\[C@H]2OC34C=CCN(Cc5ccccc5)C(=O)[C@H]3N(C(CO)C(C)C)C(=O)[C@@H]4C2C(=O)O1 (some centres undefined),1.84 (inactive)
11,COc1cccc(C)c1NC(=O)O[C@H]1[C@H](OC(=O)Nc2ccc3c(c2)OCO3)[C@@H](OC(=O)Nc2ccc3c(c2)OCO3)[C@@H](OC)O[C@@H]1CO,-1.21 (inactive)
12,Cc1ccccc1C(O)C1C=CC2C(=O)NC(=O)C2N1Nc1ccccn1 (centres undefined),-0.444 (inactive)
13,CCCCC(=C=CC[C@H](O)c1ccc(OCCO)cc1)CCO,-0.649 (inactive)
14,CC(c1ccccc1)C(O)C1C=CC2C(=O)N(C)C(=O)C2N1Nc1ccccc1 (centres undefined),-1.51 (inactive)
15,C=CCC(OC(C)=O)[C@@H]1[C@@H](N(Cc2ccc(-c3cccc(C(F)(F)F)c3)o2)C(=O)Cc2ccc(OC)cc2)c2cc(OCCCO)ccc2N1C(=O)c1ccc(-c2ccccc2)cc1 (some centres undefined),-1.2 (inactive)
16,Cc1ccc(S[C@]2(C(=O)NC(C)C)CC(=O)N(Cc3cc(C(F)(F)F)cc(C(F)(F)F)c3)[C@@H]2c2ccc(CO)cc2)cc1,-0.00496 (inactive)
17,CCOC(=O)C[C@H]1[C@H](OC(=O)c2cc3ccccc3oc2=O)[C@@H](NC(=O)CC(C)C)c2cc(OCCCO)ccc2N1C(=O)c1ccc2ccccc2n1,1.01 (inactive)
18,COc1ccc(CCNC(=O)[C@@]2(c3ccc([N+](=O)[O-])cc3)CC(=O)N(C3CCCCC3)[C@@H]2c2ccc(CO)cc2)cc1,-1.05 (inactive)

row,Compound,z-score
1,C[C@@H]1NC(=O)[C@@H](Cc2ccccc2)NC(=O)[C@@]23C(=O)N[C@@H](Cc4ccccc4)C2[C@H](C)[C@@]2(C)O[C@H]2C3/C=C/C/C=C\CNC1=O (some centres undefined),0.722 (inactive)
2,CCC1=C2CN(Cc3ccccc3)[C@@H](C(=O)Cc3ccccc3)C2C=CCC1 (some centres undefined),-1.12 (inactive)
3,N#Cc1ccc(NN2C(C(O)c3ccc(Br)cc3)C=CC3C(=O)N(c4ccccc4)C(=O)C32)cc1 (centres undefined),-2.6 (inactive)
4,OCCCC1=CC(c2ccc(CN3CCCC3)cc2)N(Cc2cc3c(cc2Br)OCO3)CC1 (centres undefined),-3.1 (inactive)
5,O=C(O)[C@@H]1C[C@@H]2C(=O)N3CCC[C@H]3C(=O)N2[C@@H]1c1ccc(O)cc1,-8.21 (active)
6,CC(C)[Si]1(C(C)C)OCc2cc(-c3ccc(-c4ccc(Cl)c(Cl)c4)o3)nc(-c3ccccc3)c21,0.237 (inactive)
7,COc1ccc([Si](C)(C)[C@@H]2[C@@H](CCO)O[C@]3(C(=O)N(Cc4ccccc4)c4ccc(N5C(=O)c6cccc7cccc5c67)cc43)[C@H]2C)cc1,0.326 (inactive)
8,C=C[C@H](C)[C@H](OC(=O)Nc1ccc(SC)cc1)c1ccc(OCCO)cc1,-0.831 (inactive)
9,CCOC(=O)C[C@H]1[C@H](OC(=O)c2cc3ccccc3oc2=O)[C@@H](NC(=O)c2ccc3ccccc3n2)c2cc(OCCCO)ccc2N1C(=O)Cc1ccc(OC)cc1,1.01 (inactive)
10,O=C(NCCN1CCOCC1)[C@@H]1c2ccccc2C(=O)N(Cc2ccccc2Cl)[C@H]1c1ccc(CO)cc1,-0.112 (inactive)
11,COC(=O)[C@@]1(Cc2ccc(F)cc2)[C@H]2c3cc(C(=O)N4CCCC4)n(Cc4ccc(C)c(F)c4F)c3C[C@H]2CN1C(=O)c1ccccc1,-4.01 (inactive)
12,CCCCC(CC)C(O)C1C=CC2C(=O)N(c3ccccc3)C(=O)C2N1Nc1ccccc1F (centres undefined),-0.157 (inactive)
13,[N-]=[N+]=Nc1ccccc1C[C@]1(C(=O)O)COC(c2ccc(OCCCO)cc2)=N1,-2.44 (inactive)
14,CC(=O)NCCCC[C@@H]1NC(=O)[C@@H]2C[C@H](C(=O)NCCCCCN)[C@H](c3cccc(OCCO)c3)N2C1=O,1.14 (inactive)
15,COc1ccc(C#Cc2ccc3c(c2)[C@]2(C(=O)N3)[C@H](c3ccc(OCCO)cc3)N3[C@H](c4ccccc4)[C@H](c4ccccc4)OC(=O)[C@H]3[C@@H]2C(=O)NC[C@H](O)c2ccccc2)cc1,0.893 (inactive)
16,CC(C)NC(=O)[C@@]1(C)c2ccccc2C(=O)N(Cc2ccc(OC(F)(F)F)cc2)[C@H]1c1ccc(CO)cc1,0.415 (inactive)
17,CCCC[C@@H](O)C1=C(COC)C[C@H]2C(=O)N(Cc3ccccc3)C(=O)[C@H]2[C@H]1CO,-0.725 (inactive)
